Assay results: PubChem BioAssay (NCATS)
Activity calls are given as the source filed them. The call rests on the fitted dose curve; in most records, active means well fitted curve in the direction sought with a large enough effect; inactive means no such curve, though single readings can be large or run the other way.

Experiment: qHTS for small molecule inhibitors of Yes1 kinase: Counter Assay (AID 686950);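 further: no kinase present so only ADP-Glo detection of a fixed ADP amount is tested; luminescence from ADP-Glo reporting ADP in a fixed ATP and ADP mixture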
Conditions: series mostly up to 76.9 µM
Summary of the method: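 Enzyme-free detection counter-screen: compounds preincubated 20 min in buffer, then 0.08 mM ATP plus 0.02 mM ADP added for 60 min at room temperature; ADP-Glo luminescence. Buffer 50 mM Tris pH 7.5, 10 mM MgCl2, 150 mM NaCl; normalized to ATP+ADP and ATP-only controls.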

| SMILES | outcome |
| --- | --- |
| COc1ccc2ncn(-c3cc(OC(C)c4ccccc4Cl)c(C(N)=O)s3)c2c1 (stereo unspecified) | inactive |
| CN(C)CCOc1ccc(-c2cc(-c3ccc4c(c3)CCC4=NO)c(-c3ccncc3)o2)cc1 | inactive |
| O=C(Nc1ccc(Oc2ccc3nc(NC(=O)c4ccccc4)[nH]c3c2)cc1)Nc1cc(C(F)(F)F)ccc1F | inactive |
| NS(=O)(=O)c1ccc(-c2cc3ccncc3cc2OCc2ccccc2)cc1 | inactive |
| OCCCNc1nccc(-c2c(-c3ccc(F)cc3)nn3cc(C(F)(F)F)ccc23)n1 | inactive |
| COc1cc(N2CCN(C(C)C)CC2)ccc1Nc1nc(Nc2cccc3ncccc23)c2cc[nH]c2n1 | inactive |
| Fc1ccc(-c2ncn(C3CCNCC3)c2-c2ccnc(Oc3cccc(F)c3)n2)cc1 | inactive |
| O=C1NC(=O)C(c2ccccc2)=C1Nc1ccccc1 | inactive |
| CNC(=O)c1cncc(C=Cc2ccccc2C)c1 | inactive |
| Cc1ccc(NC(=O)c2ccoc2)cc1-c1ccc(C(=O)NCC2CC2)cc1 | inactive |
| CCCN1CCC(Oc2cc(Nc3nc(Nc4cccc(F)c4C(N)=O)c4cc[nH]c4n3)c(OC)cc2Cl)CC1 | inactive |
| Nc1nccc(-c2c(-c3ccc(F)cc3)nn3cc(C(F)(F)F)ccc23)n1 | inactive |
| O=C(Nc1n[nH]c2cc(-c3ccccc3)ccc12)C1CC1 | inactive |
| Fc1ccc(-c2ncn(C3CCNCC3)c2-c2ccnc(Oc3ccc4c(c3)OCO4)n2)cc1 | inactive |
| COc1ccc2nc3c4nc5ccc(OC)cc5c4c4c(=O)[nH]c(=O)c4c3c2c1 | inactive |
| CCn1c(-c2nonc2N)nc2c(C#CC(C)(C)O)nc(OCC(N)c3ccccc3)cc21 (stereo unspecified) | inactive |
